# Measured values taken from PubChem BioAssay (NCATS).
# Inconclusive results are not listed. A call without a number means that no potency is given here. Active and inactive are the calls of the source. The call rests on the fitted dose curve.
# Assay: Primary qHTS for inhibitors of SARS-S pseudo-typed particle cell entry (AID 1479145); further: nearly all actives have a fitted effect of over 45% in size
# Settings: SARS-S pseudotyped particle cell entry, luciferase reporter; series mostly up to 57.1 µM
row,Structure (SMILES),Potency
1,C#C[C@]1(O)CC[C@H]2[C@@H]3CCc4cc(O)ccc4[C@H]3CC[C@@]21C,inactive
2,OCc1cc(C(O)CNCCCCCCOCCCCc2ccccc2)ccc1O (stereo not given),inactive
3,Oc1c(I)cc(Cl)c2cccnc12,inactive

# Assay: Primary qHTS for Huh7 cytotoxicity: counterscreen for inhibitors of MERS-S pseudotyped particle cell entry (AID 1479147); further: potency means the concentration at half of the fitted maximal effect
# Settings: cell viability read-out; series mostly up to 57.1 µM
row,Structure (SMILES),Potency
1,Oc1c(Cl)cc(Cl)cc1Sc1cc(Cl)cc(Cl)c1O,inactive
2,COC1=C(OC)C(=O)C(CCCCCCCCCCO)=C(C)C1=O,inactive
3,Cc1cc(C(C)(C)C)cc(C)c1CC1=NCCN1,inactive
4,CCOC(CN1CCN(CC(C)C(=O)c2ccccc2)CC1)c1ccccc1 (stereo not given),inactive
5,CCN(CC)CCOC(=O)C(Cc1cccc2ccccc12)CC1CCCO1 (stereo not given),inactive
6,CCCC(=O)O[C@]1(C(=O)CC)CC[C@H]2[C@@H]3CCC4=CC(=O)CC[C@]4(C)[C@H]3[C@@H](O)C[C@@]21C,inactive
7,CN(C)[C@@H](CCOc1cccc2ccccc12)c1ccccc1,inactive
8,CC(=O)[C@@]1(O)CC[C@H]2[C@@H]3C[C@H](C)C4=CC(=O)CC[C@]4(C)[C@H]3CC[C@@]21C,inactive
9,Clc1ccccc1C(c1ccccc1)(c1ccccc1)n1ccnc1,inactive
10,CN1CCN(c2c(F)cc3c(=O)c(C(=O)O)cn(CCF)c3c2F)CC1,inactive
11,COc1ccnc2c1CCCCC2S(=O)c1nc2ccccc2[nH]1 (stereo not given),inactive
12,C[N+]1(C)CCC(=C(c2ccccc2)c2ccccc2)CC1,inactive
13,COc1ccc(C(Cl)=C(c2ccc(OC)cc2)c2ccc(OC)cc2)cc1,inactive
14,CC(Oc1c(Cl)cccc1Cl)C1=NCCN1 (stereo not given),inactive
15,O=C1O[C@H]([C@@H](O)CO)C(O)=C1O,inactive
16,N/C(=N\N=C\c1ccc(Cl)cc1)N/N=C/c1ccc(Cl)cc1,inactive
17,C[n+]1cc2c3c(ccc2c2ccc4cc5c(cc4c21)OCO5)OCO3,8.91 µM (active)
18,CC1=C(C(=O)OC(C)C)C(c2cccc([N+](=O)[O-])c2)C(C(=O)OC2CN(C(c3ccccc3)c3ccccc3)C2)=C(N)N1 (stereo not given),inactive
19,CC(C)N=C(N)/N=C(\N)Nc1ccc(Cl)cc1,inactive

row,Structure (SMILES),Potency
1,Oc1ccc(Cl)cc1Cc1cc(Cl)ccc1O,inactive
2,CCOc1ccccc1C(N)=O,inactive
3,CC(=O)OCC(=O)Nc1cc(C#N)cc(NC(=O)COC(C)=O)c1Cl,inactive
4,NS(=O)(=O)c1cc(C(=O)O)c(NCc2ccco2)cc1Cl,inactive
5,CCOc1ccc(Cc2nccc3cc(OCC)c(OCC)cc23)cc1OCC,12.6 µM (active)
6,O=c1[nH]c(=O)n([C@H]2C[C@H](O)[C@@H](CO)O2)cc1C(F)(F)F,inactive
7,CCOC(=O)OCC/C(SC(=O)OCC)=C(\C)N(C=O)Cc1cnc(C)nc1N,inactive
8,O=C1CC2(CCCC2)CC(=O)N1CCCCN1CCN(c2ncccn2)CC1,inactive
9,N=C(N)c1ccc(OCCCOc2ccc(C(=N)N)cc2)cc1,inactive
10,CCCCCCCCCCCCCCCCC(C(=O)O)C(O)(CC(=O)O)C(=O)O (stereo not given),inactive
11,CCCCCCCCCCCCOCCOCCOCCOCCOCCOCCOCCOCCOCCO,inactive
12,COc1ccc(CCN(C)CCCC(C#N)(c2cc(OC)c(OC)c(OC)c2)C(C)C)cc1OC (stereo not given),inactive
13,c1ccc(CC2=NCCN2)cc1,inactive
14,CN(C)CCOC(c1ccccc1)c1ccc(Br)cc1 (stereo not given),inactive
15,COc1ccc2cc3[n+](cc2c1OC)CCc1cc2c(cc1-3)OCO2,inactive
16,c1ccc(-c2ccc(C(c3ccccc3)n3ccnc3)cc2)cc1 (stereo not given),inactive
17,CC(=O)Oc1ccc(C2(c3ccc(OC(C)=O)cc3)Oc3ccccc3NC2=O)cc1,inactive
18,CC[N+](CC)(CC(=O)Nc1c(C)cccc1C)Cc1ccccc1,inactive
